Compound activity from PubChem.
Shown are actives, neighbours in structure and some others; about 11% of the full set was active somewhere.
L3MBTL1 block = inhibitors of human L3MBTL1. AlphaScreen L3MBTL1–H3K9me1 peptide binding. hit rate 0.66% among 230,000. Potency, µM (doses to about 57.1 µM), for inactives: at the highest dose activity, negative = inhibition, actives largely listed as inhibitors. Q9Y468; also: % is scaled to controls: 0 for no effect and ±100 for the full control effect; nearly all actives have a fitted effect of over 60% in size
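Read-out is AlphaScreen signal from streptavidin donor and nickel chelate acceptor beads (10 ug/mL final each) bridging L3MBTL1 (50 nM) and biotinylated K9-monomethylated H3(1-15) peptide (75 nM), after 30 min compound exposure at room temperature.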
HP1b chromo inh = inhibitors of HP1-beta chromodomain binding to methylated histone tails. hit rate 0.56% among 390,000. AlphaScreen HP1-beta / biotin-H3K9me3 peptide binding. Potency, µM (doses to about 114 µM), inactives show at the highest dose activity change, negative = inhibition, most hits filed as inhibitors; also: nearly all actives have a fitted effect of over 70% in size
Target sequence (P83916 whole entry, looked up): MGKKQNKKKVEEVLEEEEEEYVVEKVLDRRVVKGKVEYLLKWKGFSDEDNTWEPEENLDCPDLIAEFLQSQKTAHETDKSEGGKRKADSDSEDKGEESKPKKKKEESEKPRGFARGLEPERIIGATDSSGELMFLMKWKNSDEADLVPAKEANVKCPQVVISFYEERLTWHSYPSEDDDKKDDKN
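HP1-beta protein (50 nM final) preincubated 30 min at room temperature with biotinylated H3(1-18)K9me3 peptide (50 nM) in PBS pH 7.4, 0.01% Tween-20, then compound added for 30 min. AlphaScreen streptavidin donor/nickel chelate acceptor beads (10 ug/mL final), 30 min dark, luminescence read.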
BAZ2B inh = blocks human BAZ2B; AlphaScreen BAZ2B-H3K14Ac peptide displacement; Potency, µM (series often up to 114 µM), for the others: top-dose activity change, negative = inhibition, most hits filed as inhibitors; hit rate 4.4% among 360,000; also: % is scaled to controls: 0 for no effect and ±100 for the full control effect; nearly all actives have a fitted effect of over 60% in size
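BAZ2B 50 nM plus b-H3(5-23)K14Ac 50 nM, PBS pH 7.4/0.01% Tween-20, 30 min RT; compound added (max 110 uM), 30 min RT; streptavidin donor/Ni-chelate acceptor beads 10 ug/mL final, 20 min dark; AlphaScreen read.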
G9a block = G9a (human) methyltransferase inhibition | G9a H3K9 monomethylation, AlphaScreen, 2 h | Potency, µM (highest dose often 102 µM), inactives show at the highest dose activity, negative = inhibition, hits mostly inhibitors | hit rate 8.8% among 350,000; also: % is scaled to controls: 0 for no effect and ±100 for the full control effect; nearly all actives have a fitted effect of over 75% in size
Target sequence (Q96KQ7 913-1193 limits assumed): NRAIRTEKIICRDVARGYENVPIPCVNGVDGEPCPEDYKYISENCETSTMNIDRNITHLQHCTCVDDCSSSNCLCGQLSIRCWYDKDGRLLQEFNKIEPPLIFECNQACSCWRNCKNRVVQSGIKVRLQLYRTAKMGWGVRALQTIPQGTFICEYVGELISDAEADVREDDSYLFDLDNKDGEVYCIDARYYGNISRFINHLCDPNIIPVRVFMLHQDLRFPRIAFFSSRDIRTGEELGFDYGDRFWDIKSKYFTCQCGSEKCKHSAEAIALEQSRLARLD
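Readings reflect AlphaScreen signal from monomethyl-H3K9 antibody detection. HMT at 20 nM; substrate b-H3K9 500 nM; cofactor SAM 20 uM; 2 h RT reaction; compounds tested as titrations in qHTS with 15 min preincubation.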
JMJD2A Tudor inh = blocks the human JMJD2A Tudor domain. O75164. AlphaScreen JMJD2A-Tudor / H3K4me3 peptide binding. Potency, µM (top dose mostly 114 µM), for the others: at the highest dose activity change, negative = inhibition, most hits filed as inhibitors. hit rate 4.4% among 390,000. AID 504339; also: % is scaled to controls: 0 for no effect and ±100 for the full control effect; nearly all actives have a fitted effect of over 50% in size
The depositor's hits bear a star; ? = inconclusive; / = not tested or not shown; [ ] = dose if it differs, or a comment. Calls follow the shape of the dose curve; as a rule, active = well fitted inhibition curve with a large enough effect; inconclusive = small, poorly fitted or top-dose-only effect; inactive = no such curve, though single readings can be large or run the other way. Potency is read from the fitted curve at half-maximal effect.

SMILES	L3MBTL1 block	HP1b chromo inh	BAZ2B inh	G9a block	JMJD2A Tudor inh
O=C(NC(=S)NNC(=O)c1cc2ccccc2cc1O)c1ccco1	?	1%	7%	/	45µM*
Cc1ccc(C)c(N2CCN(C(=S)Nc3ccc4nc(N5CCOCC5)cc(C)c4c3)CC2)c1	/	26%	/	-35%	-7%
CC1CCN(S(=O)(=O)c2ccc3nc(N4CCN(c5ccc(F)cc5)CC4)ccc3c2)CC1	/	44%	-1%	-3%[59 µM]	9%
O=C(O)Cc1sc(Nc2cccc3ccccc23)nc1-c1ccc(Cl)cc1	/	1%	?	25µM*	-28%
Cc1cc(C)cc(-n2ccnc2SCC(=O)c2c(N)n(C3CC3)c(=O)[nH]c2=O)c1	0%	23%	5%	2.5µM*	-14%
O=[N+]([O-])c1ccc(NN=Cc2ccccc2)nc1	/	27%	/	/	-15%
COc1ccc(C)cc1S(=O)(=O)NCC(c1cccnc1)N1CCc2ccccc2C1 (stereo unspecified)	/	26%	?	?	-32%
Cc1cc(O)c(C(C)C)cc1NC(=O)Nc1cc(Cl)ccc1Cl	/	?	/	/	45µM*
Cc1ccc(C(=O)NNC(=O)c2ccc(-n3cncn3)c([N+](=O)[O-])c2)cc1	8%	28%	1%	-27%	-2%
CN(C)c1ccc(/C=N/n2cnn(Cc3ccccc3Cl)c2=S)cc1	-25%	?	?	4.5µM*	-22%
CCOc1ccc(NC(=O)CN2C(=O)C(c3ccccc3)=NC23CCC(C)CC3)cc1 (stereo unspecified)	/	25%	-14%	-7%[59 µM]	7%
CCCNC(=O)CSc1c2c(nc3ccc(Cl)cc13)CCCC2	/	32%	/	-5%[59 µM]	-3%
COc1ccc(NC(=S)N(CCC(C)C)C2CCN(C(C)C)CC2)cc1	/	73%	-2%	-50%	-24%
C=Cc1nc(Nc2cc(F)cc(F)c2)nc(NC2CCCC2)n1	/	/	/	/	-15%
CCOC(=O)c1nnc2c(-c3ccc(F)cc3)c(C)nn2c1N	/	17%	-1%	13%[59 µM]	-14%
CCc1noc(C)c1C(=O)Nc1cc(S(=O)(=O)N2CCOCC2)ccc1OC(C)C	3%	13%	-7%	13µM*	-16%
Cc1ccc(S(=O)(=O)NC(C(=O)Oc2ccc3c(C)c(Cl)c(=O)oc3c2)c2ccccc2)cc1 (stereo unspecified)	1%	28%	-4%	7.9µM*	-1%
CCN(CC)c1ccc(/C=N/N2CC(=O)NC2=S)cc1	-12%	39%	-1%	7.9µM*	-17%
CCOC(=O)C(=O)Nc1ccc2c(c1)OCO2	/	35%	-25%	1%[59 µM]	-16%
O=[N+]([O-])c1cc(/C=N/O)ccc1Sc1ccccc1	/	-40%	50µM*	?	56µM*
C=C(C)C(=O)Nc1cccc(C2=NOC3(C2)C[C@@H](C(N)=O)N(C(=O)C(=C)C)C3)c1 (stereo partly specified)	/	8.9µM*	5µM*	?	7.9µM*
Cc1ccc(N2CCN(C(=O)c3c(C)oc4nc(C)nc(N5CCCC5)c34)CC2)c(C)c1	/	28%	2%[57.1 µM]	-28%[59 µM]	-14%
COc1cccc(/C=C2\C(=O)C(=O)c3ccccc32)c1	/	-8%	?	50µM*	?
Cc1nc(SCC(=O)N2c3ccccc3NC(=O)CC2C)c2c(C)c(C)sc2n1 (stereo unspecified)	-1%	33%	5%	45µM*	-13%
O=C(O)CSCc1nc2scc(-c3ccccc3)c2c(=O)[nH]1	0%	11%	-24%	50µM*	-5%[57.1 µM]
SMILES	L3MBTL1 block	HP1b chromo inh	BAZ2B inh	G9a block	JMJD2A Tudor inh
Cc1cccc(C(=O)NCCc2nc3ccccc3n2CCC(C)C)c1	/	54%	-2%	-4%[59 µM]	-11%
O=C(O)c1cccc(NC(=S)NCc2ccccc2)c1	6%	13%	-17%	-27%	-20%
CCN(CC)S(=O)(=O)c1cccc(NC(=O)CCNC(=O)NC23CC4CC(CC(C4)C2)C3)c1	1%	8%	-32%	50µM*	-27%
COc1ccc(OCc2ccc(-c3nc(C#N)c(N4CCC(C)CC4)o3)o2)cc1	/	?	3.5µM*	3.5µM*	?
CCC(=O)N1CCCc2cc(S(=O)(=O)N3CCC(C(=O)Nc4ccccc4CC)CC3)ccc21	/	4%[57 µM]	-10%	17%[59 µM]	-21%
COc1ccc(-c2n[nH]c(=S)n2N)c(OC)c1	6%	?	/	6.3µM*	7.1µM*
COC(=O)c1ccc2c(c1)N(Cc1ccccc1)C(=O)c1ccccc1S2(=O)=O	/	43%	2%	-4%[59 µM]	-23%
O=C(COC(=O)/C=C/c1ccc([N+](=O)[O-])cc1)NNC(=O)c1ccccc1	0%	17%	/	/	-10%
Cc1nc2c(C(=O)NCCc3ccccc3)c[nH]n2c(=O)c1Cl	0%	10%	-1%	50µM*	-31%
CCOC(=O)c1cnc(SCC(=O)Nc2ccc(N3CCOCC3)cc2)nc1N	/	/	3%	25µM*	/
CSc1nc2ccc(NC(=O)C3=NNC(=O)CC3)cc2s1	-11%	28%	-11%	3%	-22%
CCOc1ccccc1CNC(=O)C(CC)n1nc(C)c2c(C)n(-c3ccccc3)nc2c1=O (stereo unspecified)	/	15%	-15%	-2%[59 µM]	-13%
CCCc1nc(SCC(=O)NCc2ccco2)c2c(=O)n(C)c(=O)n(C)c2n1	1%	25%	1%	45µM*	-24%
CCN=C1NN=C(c2cc(C)n(Cc3ccco3)c2C)CS1	-10%	-13%	-39%	-14%[59 µM]	?
CCOC(=O)C1CCCN(C(=O)c2ccc3c(c2)N(Cc2ccc(Cl)cc2)C(=O)c2ccccc2S3=O)C1 (stereo unspecified)	/	5%	-37%	-14%[59 µM]	-27%
CCOC(=O)c1c(S(=O)(=O)N(C)C2CCCCC2)c(C)n(C)c1C	/	13%	?	10%	-16%
Cc1cc(C)cc(-n2cc[nH]c2=S)c1	?	-4%	-26%	0.79µM*	7.9µM*
CNc1ccc(Br)cc(C(=O)/C=C/c2cccc(OC)c2OC)c1=O	?	18%	40µM*	8.9µM*	4%
COc1ccc(C(=O)NCC(c2ccco2)S(=O)(=O)c2cccs2)cc1 (stereo unspecified)	/	22%	?	6%[59 µM]	-8%
